Experimental data as given in the supplement of paper PMC11732987, “Enantioselective OTUD7B fragment discovery through chemoproteomics screening and high-throughput optimisation” (Communications Chemistry, 2025).

Experiments:
Assay in all cases: log2 ratio of Biotin-Ahx-Ub-VS probe labelling (fragment/DMSO); higher = less target engagement (more negative = stronger competition), active = hit call of the paper (q ≤ 0.05, log2 ratio ≤ -1)
Details in all cases: compound concentration: 200 uM; treatment time: 3 h
USP34 = USP34 (UniProt Q70CQ2)
Chain of USP34 (Q70CQ2 whole entry, the tested form may be a part): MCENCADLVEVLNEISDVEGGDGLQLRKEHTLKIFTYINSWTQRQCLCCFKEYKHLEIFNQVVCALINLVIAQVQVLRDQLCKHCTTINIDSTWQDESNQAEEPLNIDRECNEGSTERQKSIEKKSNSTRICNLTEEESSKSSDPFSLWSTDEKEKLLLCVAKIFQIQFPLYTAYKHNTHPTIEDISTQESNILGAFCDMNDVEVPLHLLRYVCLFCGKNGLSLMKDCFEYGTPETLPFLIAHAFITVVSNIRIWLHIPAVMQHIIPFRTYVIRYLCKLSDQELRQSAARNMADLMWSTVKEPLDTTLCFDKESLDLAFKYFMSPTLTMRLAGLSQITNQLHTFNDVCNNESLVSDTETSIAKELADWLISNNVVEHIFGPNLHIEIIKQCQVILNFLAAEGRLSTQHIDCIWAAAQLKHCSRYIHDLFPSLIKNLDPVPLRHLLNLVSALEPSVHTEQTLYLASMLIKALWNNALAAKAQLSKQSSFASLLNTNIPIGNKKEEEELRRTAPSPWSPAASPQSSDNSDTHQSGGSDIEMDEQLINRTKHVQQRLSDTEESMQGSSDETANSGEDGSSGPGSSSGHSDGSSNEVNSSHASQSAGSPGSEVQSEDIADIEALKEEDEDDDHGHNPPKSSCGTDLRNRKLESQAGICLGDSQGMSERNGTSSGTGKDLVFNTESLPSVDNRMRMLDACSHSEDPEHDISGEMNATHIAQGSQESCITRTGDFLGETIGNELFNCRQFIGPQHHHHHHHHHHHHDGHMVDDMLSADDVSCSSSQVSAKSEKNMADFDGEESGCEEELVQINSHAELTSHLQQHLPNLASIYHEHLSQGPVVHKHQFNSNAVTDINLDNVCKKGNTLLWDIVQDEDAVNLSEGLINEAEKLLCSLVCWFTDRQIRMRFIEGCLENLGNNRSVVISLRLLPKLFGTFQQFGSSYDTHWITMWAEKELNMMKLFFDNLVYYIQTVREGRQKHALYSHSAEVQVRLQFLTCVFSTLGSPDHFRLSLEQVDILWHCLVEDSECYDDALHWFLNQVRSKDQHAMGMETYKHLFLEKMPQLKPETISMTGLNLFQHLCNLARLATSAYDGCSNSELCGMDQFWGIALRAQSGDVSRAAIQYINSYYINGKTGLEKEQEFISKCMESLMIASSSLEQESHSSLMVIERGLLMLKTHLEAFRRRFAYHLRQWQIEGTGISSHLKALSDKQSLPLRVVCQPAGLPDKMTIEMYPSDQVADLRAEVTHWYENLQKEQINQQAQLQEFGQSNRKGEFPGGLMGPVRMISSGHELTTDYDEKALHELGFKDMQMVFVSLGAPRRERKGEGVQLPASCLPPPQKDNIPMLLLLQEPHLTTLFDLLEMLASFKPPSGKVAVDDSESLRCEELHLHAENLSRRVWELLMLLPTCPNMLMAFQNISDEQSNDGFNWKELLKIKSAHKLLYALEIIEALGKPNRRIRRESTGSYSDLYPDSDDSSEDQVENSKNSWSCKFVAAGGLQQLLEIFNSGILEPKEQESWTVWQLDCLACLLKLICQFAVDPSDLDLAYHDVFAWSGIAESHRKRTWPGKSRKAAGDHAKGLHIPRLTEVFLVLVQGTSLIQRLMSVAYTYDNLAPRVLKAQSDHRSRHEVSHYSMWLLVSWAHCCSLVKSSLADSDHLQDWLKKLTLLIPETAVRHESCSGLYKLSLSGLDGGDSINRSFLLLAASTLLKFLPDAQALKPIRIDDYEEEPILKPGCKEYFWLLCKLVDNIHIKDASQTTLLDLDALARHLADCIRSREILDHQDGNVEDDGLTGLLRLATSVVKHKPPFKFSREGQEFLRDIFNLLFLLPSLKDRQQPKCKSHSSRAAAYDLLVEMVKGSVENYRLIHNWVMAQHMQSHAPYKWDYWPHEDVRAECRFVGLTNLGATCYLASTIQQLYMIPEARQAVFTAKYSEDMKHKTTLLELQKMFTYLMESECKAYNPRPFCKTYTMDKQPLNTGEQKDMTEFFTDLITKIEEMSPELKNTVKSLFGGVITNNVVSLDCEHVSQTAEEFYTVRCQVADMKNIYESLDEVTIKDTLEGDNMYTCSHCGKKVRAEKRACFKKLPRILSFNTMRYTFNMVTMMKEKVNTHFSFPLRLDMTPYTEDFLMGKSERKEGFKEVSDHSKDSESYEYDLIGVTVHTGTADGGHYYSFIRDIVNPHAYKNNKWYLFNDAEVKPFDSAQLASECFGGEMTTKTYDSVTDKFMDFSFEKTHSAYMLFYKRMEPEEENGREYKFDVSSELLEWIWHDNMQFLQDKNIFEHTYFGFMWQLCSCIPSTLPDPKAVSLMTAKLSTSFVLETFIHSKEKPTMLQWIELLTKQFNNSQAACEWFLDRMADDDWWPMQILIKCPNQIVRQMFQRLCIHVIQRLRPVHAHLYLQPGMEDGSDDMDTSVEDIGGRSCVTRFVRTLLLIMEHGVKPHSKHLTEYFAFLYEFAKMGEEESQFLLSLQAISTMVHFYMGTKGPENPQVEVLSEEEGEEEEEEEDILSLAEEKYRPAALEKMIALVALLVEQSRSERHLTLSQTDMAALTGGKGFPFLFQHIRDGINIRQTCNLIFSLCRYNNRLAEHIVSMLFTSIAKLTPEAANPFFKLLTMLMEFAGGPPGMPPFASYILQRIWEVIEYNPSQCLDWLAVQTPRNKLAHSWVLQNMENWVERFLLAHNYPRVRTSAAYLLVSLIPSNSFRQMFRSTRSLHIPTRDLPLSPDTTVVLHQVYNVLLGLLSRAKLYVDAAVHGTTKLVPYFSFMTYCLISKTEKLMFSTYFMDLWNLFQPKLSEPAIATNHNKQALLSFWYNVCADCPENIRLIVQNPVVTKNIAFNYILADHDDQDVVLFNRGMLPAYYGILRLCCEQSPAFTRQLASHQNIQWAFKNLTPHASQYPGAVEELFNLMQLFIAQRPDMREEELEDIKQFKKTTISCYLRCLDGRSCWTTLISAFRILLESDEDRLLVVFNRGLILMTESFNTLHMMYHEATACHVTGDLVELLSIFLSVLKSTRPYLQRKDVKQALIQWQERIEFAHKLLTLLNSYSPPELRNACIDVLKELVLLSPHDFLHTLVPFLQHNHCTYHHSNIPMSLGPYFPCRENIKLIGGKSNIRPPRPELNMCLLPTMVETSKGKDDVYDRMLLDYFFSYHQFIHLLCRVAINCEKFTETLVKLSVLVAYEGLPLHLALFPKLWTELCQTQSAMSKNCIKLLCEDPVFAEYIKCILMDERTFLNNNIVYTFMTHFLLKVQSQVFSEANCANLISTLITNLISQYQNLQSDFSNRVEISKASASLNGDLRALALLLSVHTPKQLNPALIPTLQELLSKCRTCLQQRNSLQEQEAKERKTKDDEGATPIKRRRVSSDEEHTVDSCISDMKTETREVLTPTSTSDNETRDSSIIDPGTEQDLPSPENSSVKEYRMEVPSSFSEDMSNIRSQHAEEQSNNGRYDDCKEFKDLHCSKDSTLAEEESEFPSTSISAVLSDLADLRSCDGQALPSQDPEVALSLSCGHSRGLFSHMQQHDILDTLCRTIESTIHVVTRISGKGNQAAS
Summary of the method: (§1)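 Labelled DUBs from HEK293T lysate were NeutrAvidin-enriched, digested with LysC and trypsin, and run by diaPASEF LC-MS/MS. Before that, each 495 µg sample in Tris/CHAPS/IGEPAL buffer with protease inhibitors was treated in triplicate with fragment at 200 µM or vehicle for 3 h, then with Biotin-Ahx-Ub-VS at 0.5 µM final for 1 h. Values are average log2 ratios of fragment over vehicle by unpaired t-test, based on global-median-normalised Spectronaut label-free quantities from proteins with ≥2 unique peptides.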

USP36 = target: T1, USP36 (UniProt Q9P275)
T1 sequence (whole entry): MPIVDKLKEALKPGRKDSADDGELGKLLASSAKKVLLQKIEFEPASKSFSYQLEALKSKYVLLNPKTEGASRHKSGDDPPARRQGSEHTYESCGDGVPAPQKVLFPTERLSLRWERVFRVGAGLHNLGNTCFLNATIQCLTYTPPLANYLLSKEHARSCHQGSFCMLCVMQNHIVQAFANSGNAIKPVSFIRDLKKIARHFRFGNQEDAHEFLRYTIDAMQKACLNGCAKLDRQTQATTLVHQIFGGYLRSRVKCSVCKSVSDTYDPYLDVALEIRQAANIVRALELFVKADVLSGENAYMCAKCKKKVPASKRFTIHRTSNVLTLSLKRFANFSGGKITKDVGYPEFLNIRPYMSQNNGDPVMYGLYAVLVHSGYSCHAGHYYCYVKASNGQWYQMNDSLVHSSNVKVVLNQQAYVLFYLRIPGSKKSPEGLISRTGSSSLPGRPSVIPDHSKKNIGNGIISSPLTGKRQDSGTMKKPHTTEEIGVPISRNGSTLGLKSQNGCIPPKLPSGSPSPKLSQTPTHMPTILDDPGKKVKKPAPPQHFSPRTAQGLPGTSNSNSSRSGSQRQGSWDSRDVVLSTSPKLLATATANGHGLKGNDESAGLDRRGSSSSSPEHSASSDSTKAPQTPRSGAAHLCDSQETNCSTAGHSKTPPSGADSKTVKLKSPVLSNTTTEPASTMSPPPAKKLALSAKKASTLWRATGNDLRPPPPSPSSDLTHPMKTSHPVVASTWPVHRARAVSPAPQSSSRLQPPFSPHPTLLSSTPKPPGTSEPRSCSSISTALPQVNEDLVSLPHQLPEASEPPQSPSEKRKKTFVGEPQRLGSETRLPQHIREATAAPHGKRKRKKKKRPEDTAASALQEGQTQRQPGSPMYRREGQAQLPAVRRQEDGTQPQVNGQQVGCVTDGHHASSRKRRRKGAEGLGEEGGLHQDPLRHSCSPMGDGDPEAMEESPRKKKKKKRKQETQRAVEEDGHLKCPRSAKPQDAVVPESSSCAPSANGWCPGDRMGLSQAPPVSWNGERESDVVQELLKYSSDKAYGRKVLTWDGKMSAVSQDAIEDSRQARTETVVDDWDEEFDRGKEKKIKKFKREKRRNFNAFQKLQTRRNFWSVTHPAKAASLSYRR
Summary of the method: as §1

USP38 = target: T2, USP38 (UniProt Q8NB14)
T2 sequence (whole entry): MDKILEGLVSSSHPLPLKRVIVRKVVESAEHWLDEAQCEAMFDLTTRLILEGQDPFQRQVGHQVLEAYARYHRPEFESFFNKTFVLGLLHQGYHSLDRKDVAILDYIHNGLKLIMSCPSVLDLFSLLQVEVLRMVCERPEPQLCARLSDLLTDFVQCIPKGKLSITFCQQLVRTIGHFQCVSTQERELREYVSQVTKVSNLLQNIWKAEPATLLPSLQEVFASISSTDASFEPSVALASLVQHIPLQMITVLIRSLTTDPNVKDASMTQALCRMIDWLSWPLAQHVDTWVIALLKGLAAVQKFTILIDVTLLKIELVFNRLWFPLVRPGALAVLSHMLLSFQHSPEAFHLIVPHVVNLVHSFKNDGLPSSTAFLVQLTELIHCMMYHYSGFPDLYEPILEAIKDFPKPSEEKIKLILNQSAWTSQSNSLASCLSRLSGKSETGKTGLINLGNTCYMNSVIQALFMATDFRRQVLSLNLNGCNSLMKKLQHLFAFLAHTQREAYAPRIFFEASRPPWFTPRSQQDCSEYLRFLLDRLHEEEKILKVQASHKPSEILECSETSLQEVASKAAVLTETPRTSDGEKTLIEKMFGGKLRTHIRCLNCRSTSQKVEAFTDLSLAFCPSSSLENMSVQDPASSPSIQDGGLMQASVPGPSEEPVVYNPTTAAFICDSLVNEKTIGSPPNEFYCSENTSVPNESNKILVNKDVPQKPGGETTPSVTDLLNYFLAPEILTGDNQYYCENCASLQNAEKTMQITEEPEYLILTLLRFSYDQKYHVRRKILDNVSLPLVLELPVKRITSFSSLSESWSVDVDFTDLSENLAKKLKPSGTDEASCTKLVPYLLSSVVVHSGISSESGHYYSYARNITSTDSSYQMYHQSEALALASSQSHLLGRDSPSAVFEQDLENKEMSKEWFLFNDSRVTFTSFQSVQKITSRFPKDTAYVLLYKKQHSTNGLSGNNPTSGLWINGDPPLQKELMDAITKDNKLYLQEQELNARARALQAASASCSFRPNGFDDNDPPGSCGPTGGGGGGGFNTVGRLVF
Summary of the method: as §1

USP39 = target: T3, USP39 (UniProt Q53GS9)
T3 sequence (whole entry): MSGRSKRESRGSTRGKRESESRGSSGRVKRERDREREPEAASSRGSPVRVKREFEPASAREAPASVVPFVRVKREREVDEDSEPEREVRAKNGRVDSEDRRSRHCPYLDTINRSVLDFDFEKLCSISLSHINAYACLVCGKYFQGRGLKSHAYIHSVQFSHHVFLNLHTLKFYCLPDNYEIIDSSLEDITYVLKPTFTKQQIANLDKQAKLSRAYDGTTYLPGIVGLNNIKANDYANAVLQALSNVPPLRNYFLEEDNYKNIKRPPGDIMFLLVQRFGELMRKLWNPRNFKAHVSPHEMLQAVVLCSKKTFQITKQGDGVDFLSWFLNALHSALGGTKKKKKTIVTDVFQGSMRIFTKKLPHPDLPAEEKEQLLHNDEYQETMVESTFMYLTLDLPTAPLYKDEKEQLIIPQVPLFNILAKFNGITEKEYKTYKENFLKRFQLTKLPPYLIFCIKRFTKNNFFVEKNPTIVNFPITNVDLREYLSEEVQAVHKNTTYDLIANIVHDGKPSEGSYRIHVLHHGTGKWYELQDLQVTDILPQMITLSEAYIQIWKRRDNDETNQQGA
Summary of the method: as §1

USP4 = target: T4, USP4 (UniProt Q13107)
T4 sequence (whole entry): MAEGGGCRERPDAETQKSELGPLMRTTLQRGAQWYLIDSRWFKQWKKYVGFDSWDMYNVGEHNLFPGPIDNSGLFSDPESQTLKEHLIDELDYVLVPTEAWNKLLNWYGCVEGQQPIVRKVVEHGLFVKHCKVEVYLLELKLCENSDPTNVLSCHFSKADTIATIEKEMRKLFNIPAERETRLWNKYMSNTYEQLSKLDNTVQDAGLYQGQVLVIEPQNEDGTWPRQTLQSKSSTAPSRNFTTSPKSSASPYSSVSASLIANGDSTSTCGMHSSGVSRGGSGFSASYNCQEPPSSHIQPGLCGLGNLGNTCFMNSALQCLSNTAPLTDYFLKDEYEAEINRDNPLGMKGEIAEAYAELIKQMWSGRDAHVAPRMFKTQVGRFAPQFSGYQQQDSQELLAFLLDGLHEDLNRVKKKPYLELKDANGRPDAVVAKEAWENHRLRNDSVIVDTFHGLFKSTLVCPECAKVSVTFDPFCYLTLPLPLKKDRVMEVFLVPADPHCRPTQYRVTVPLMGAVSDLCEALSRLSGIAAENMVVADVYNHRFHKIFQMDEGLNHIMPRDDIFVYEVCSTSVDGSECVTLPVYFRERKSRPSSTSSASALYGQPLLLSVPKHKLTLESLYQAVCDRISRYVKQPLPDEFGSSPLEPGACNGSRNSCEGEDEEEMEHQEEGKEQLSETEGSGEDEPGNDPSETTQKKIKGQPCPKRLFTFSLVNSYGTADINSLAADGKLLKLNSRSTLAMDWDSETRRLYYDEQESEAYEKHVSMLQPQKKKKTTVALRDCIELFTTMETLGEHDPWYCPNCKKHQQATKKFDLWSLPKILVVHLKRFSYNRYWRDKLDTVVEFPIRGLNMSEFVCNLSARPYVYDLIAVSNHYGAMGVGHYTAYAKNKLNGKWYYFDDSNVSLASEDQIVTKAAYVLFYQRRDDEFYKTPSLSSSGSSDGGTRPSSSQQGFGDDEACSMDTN
Summary of the method: as §1

Measured: log2 ratio of Biotin-Ahx-Ub-VS probe labelling

O=C(CCl)N1CCCCC12CCOCC2
inactive: USP34 -0.284 | USP36 -0.239 | USP38 -0.4 | USP39 -0.243 | USP4 -0.266
